In PubChem BioAssay (NCI):
The panel holds about 83,000 compounds, 20% with a hit somewhere; the sample as a whole holds those more often.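 Single-dose data. Exposure time 48 hours. Values below 10 considered active.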 Values without a mark were called inactive. The source made the active and inactive calls.

test system: SK-OV-3 ovarian; assay: NCI-60 one-dose screen, 48 h (100 = growth as untreated, 0 = no growth, -100 = all killed); settings: 10 µM unless noted

Row | Compound | growth
1 | COc1cc(-c2cc3ncccc3c3nc(OCCN(C)C)c4cccnc4c23)cc(OC)c1OC | -10.8% (active)
2 | CN(C)CCCC1(c2ccc(F)cc2)OCc2cc(-c3ccc(C(F)(F)F)nc3)ccc21 (centres undefined) | 80.3%
3 | Cn1cc(-c2csc(-c3cn(CCNC(=O)OC(C)(C)C)c4ccccc34)n2)c2cccnc21 | 94.9%
4 | N#CC1=C(N)Oc2c(c(N)nn2-c2ccccc2)C1c1ccc(Cl)cc1Cl (centres undefined) | 92.5%
5 | CCN1CCN(C(=O)[C@]23CC[C@@H](C)[C@H](C)[C@H]2C2=CC[C@@H]4[C@@]5(C)C/C(=C/c6cccc(OC)c6OC)C(=O)C(C)(C)[C@@H]5CC[C@@]4(C)[C@]2(C)CC3)CC1 | 68.6%
6 | Cc1csc(Nc2nc(-c3ccc(Cl)cc3)nc(C(Cl)(Cl)Cl)n2)n1 | 94.1%
7 | COc1ccc(/C=C(\C#N)c2cc3ccccc3n2S(C)(=O)=O)cc1 | 112%
8 | Cc1cc(Cl)c2c(N(C)C)cccc2n1 | 92.4%
9 | O=C1c2ccccc2NC(c2cn(-c3ccccc3)nc2-c2cccs2)N1Cc1ccccc1 (centres undefined) | 84%
10 | COCCNC1=C(Cl)C(=O)c2ccccc2C1=O | 116%
11 | Oc1ccc(Nc2ccccc2)cc1 | 97.9%
12 | COC(=O)[C@]12CC[C@@H](C)[C@H](C)[C@@H]1C1=CC[C@@H]3[C@@]4(C)C[C@@H](OC(C)=O)[C@H](OC(C)=O)[C@@](C)(COC(C)=O)[C@@H]4[C@H](O)C[C@@]3(C)[C@]1(C)CC2 | 2.45% (active)
13 | Cc1c(C)c2c(c(C)c1NC(=O)CCCCCCC(=O)O)CCC(C)(CCCC(C)CCCC(C)CCCC(C)C)O2 (centres undefined) | 99.3%
14 | Cc1ccc(Cc2cnc(NC(=O)/C=C/c3cccc(C)c3)s2)cc1 | 15.7%
15 | CC1(C)[C@@H](O)CC[C@]2(C)[C@H]3CC[C@@H]4[C@H]5[C@H](C(=O)/C=C/c6ccc(C(F)(F)F)cc6)CC[C@]5(CO)CC[C@@]4(C)[C@]3(C)CC[C@@H]12 | 98.6%
16 | COc1cc2ncnc(Nc3ccc(OCc4cccc(F)c4)c(Cl)c3)c2cc1NC(=O)C1CCCC1 | 13%
17 | C=C(C)[C@@H]1CC[C@]2(c3nnc(-c4ccncc4)o3)CC[C@]3(C)[C@H](CC[C@@H]4[C@@]5(C)CCC(=O)NC(C)(C)[C@@H]5CC[C@]43C)[C@@H]12 | 100%
18 | CCc1cccc(CC)c1NC(=O)c1sc2nc3c(cc2c1N)CCCC3 | 81.9%
19 | CCc1ccccc1NC(=O)c1sc2nc3c(cc2c1N)CCCC3 | 38.8%
20 | O=Cc1nc2ccccc2[nH]1 | 94.2%

Row | Compound | growth
21 | C[C@@H]1CCCCCCCCC[C@H](O)C(=O)C[C@@H](SC[C@@H](O)C(=O)O)C(=O)O1 | 104%
22 | C=C(C)[C@@H]1CC[C@]2(C(=O)N3CCN(CC)CC3)CC[C@]3(C)[C@H](CC[C@@H]4[C@@](C)(CCC(=O)N5CCN(CC)CC5)[C@H](C(=C)C)CC[C@]43C)[C@@H]12 | 95.5%
23 | Brc1ccc(Cn2nnnc2-c2ccn(-c3ccccc3)n2)cc1 | 82.1%
24 | CCCCN1CCCCn2c1nc1c2c(=O)n(C)c(=O)n1C | 110%
25 | CCCCC[C@H]1CC=C2C(=O)C=C[C@@H]2CC=CCCCC(=O)O[C@@H](CCCCC)CC=C2C(=O)C=C[C@@H]2CC=CCCCC(=O)O[C@@H](CCCCC)CC=C2C(=O)C=C[C@@H]2CC=CCCCC(=O)O1 | 36.7% [8.75 µM]
26 | CC(C)=CCC[C@](C)(O)[C@H]1CC[C@]2(C)[C@@H]1CC[C@@H]1[C@@]3(C)C/C(=C/c4cccc([N+](=O)[O-])c4)C(=O)C(C)(C)[C@@H]3CC[C@]12C | 109%
27 | Cn1cc(-c2csc(-c3cn(CCNC(=O)OC(C)(C)C)c4ccc(F)cc34)n2)c2cccnc21 | 96.6%
28 | CN1CCN(CCOc2ccc(-c3cnc4c(-c5ccccc5F)cnn4c3)cc2)CC1 | 94.2%
29 | Cc1cc(N2CCCCC2)nc(N(CCCNc2ccnc3cc(Cl)ccc23)Cc2ccco2)n1 | 57.4%
30 | Brc1ccc2c(c1)c(-c1nc(-c3c[nH]c4ncccc34)cs1)cn2CCCN1CCCCC1 | 63.1%
31 | NC1=C(C/C(N)=N\O)C(c2ccccc2Cl)c2c(ccc3ccccc23)O1 (centres undefined) | 92.2%
32 | O=C1Nc2ccccc2/C1=C/c1cn(CCCn2c3ccccc3c(=O)c3ccccc32)c2ccccc12 | 86.6%
33 | COC(=O)[C@]12CC[C@@H](C)[C@H](C)[C@@H]1C1=CC[C@@H]3[C@@]4(C)C(c5ncon5)=C[C@@](C)(CO)C4=CC[C@@]3(C)[C@]1(C)CC2 | 68.9%
34 | c1ccc(CN2C(c3ccccc3)=Nc3ccccc3C2c2c[nH]c3ccccc23)cc1 (centres undefined) | 71.6%
35 | CC1(C)NCCC[C@]2(C)[C@H]3CC[C@@H]4[C@H]5[C@H](C(=O)/C=C/c6ccccn6)CC[C@]5(CO)CC[C@@]4(C)[C@]3(C)CC[C@@H]12 | 82.2%
36 | Cc1cccc(C)c1NCc1nc(-c2ccccc2)n[nH]1 | 93.7%
37 | COc1cccc(-c2nn(-c3ccccc3)cc2-c2ccnc(NCCNS(=O)(=O)c3cccc(F)c3)c2)c1 | 46.6%
38 | N#C/C(=C\c1ccc(-c2ccc(Cl)cc2)o1)c1nc(-c2ccco2)cs1 | 90.9%
39 | COc1cc(-c2cc3cc(O)ccc3oc2=O)cc(OC)c1OC | 102%
